The values that follow come from PubChem BioAssay (NCATS).

Results filed as inconclusive are left out. A number with no mark means an inactive call. The call rests on the fitted dose curve; in most records, active means well fitted cell-killing curve with a large enough effect; inconclusive means small, poorly fitted or top-dose-only effect, or effect the other way; inactive means flat fitted curve, though single readings scatter.
On the % scale 0 is the no-effect control and ±100 the full control effect.

This test relates to CAOV3. The test is described as follows: Primary qHTS to identify gynecologic anti-cancer compounds using libraries of approved drugs and bioactive compounds (AID 1345084). Further: nearly all actives have a fitted effect of over 55% in size. Particulars: Gynecologic cancer cell panel viability, ATPlite luminescence, 48 h; series mostly up to 57.5 µM; activity change, negative = cytotoxicity: at the top concentration. The source says:
National Center for Advancing Translational Sciences [NCATS] Assay Overview: Chemotherapeutic drug responses vary from cancer to cancer and from patient to patient. These variations could be caused by a number of factors including patient genomic background, tumor mutations, tumor heterogeneity, and aspects of drug treatment. Chemotherapeutic drug resistance is also a common issue and can lead to ineffective treatment and patient death. Here we have profiled the cell killing effects of thousands of compounds to characterize the responses in three gynecological cancers, identify cancer-selective compounds, and understand the diversity of responses to these compounds from pan-cancer suppressors to single cell line selective compounds. In this assay, we screened a 7,914 compound drug library that included approved drug and bioactive compounds in six ovarian, three cervical, and […] placental cancer cell lines using the ATPlite assay for cell viability. […] The cervical cancer cell lines included HeLa, Ca Ski, and C-33 A. The placental cancer cell lines included JEG-3. HEK 293T cells were used as the control cell line to determine the selectivity index. ATPlite is a luminescence based assay reliant on the conversion of a luciferase substrate to light in the presence of ATP. As a cytotoxic compound will suppress growth and decrease the number of cells, the concentration of ATP will decrease, and less light signal will be detected in the well.
Assay Protocol Summary: 1,000 cells in 4 uL of media were dispensed into white, solid bottom 1536-well plates using a Multidrop Combi (Thermo Scientific). The Assay plates were incubated for 16 hours at 37 C with 5% CO2 in assay plates, followed by the addition of 23 nL of DMSO or drug dissolved in DMSO. Each compound was assayed in five concentrations (0.092, 0.46, 2.3, 11.5, and 57.5 uM), using the automated Wako 1536 Pin Tool workstation and incubated at 37 C with 5% CO2 48 hours. 4 uL of ATPlite, the ATP monitoring reagent, was then added to the each well of the assay plates using the Multidrop Combi reagent dispenser followed by incubation for 15 minutes at room temperature. The resulting luminescence was measured using the ViewLux plate reader.
A general note: qHTS replaces the single test concentration by a dilution series.
Turning to `Cc1nnc(C(C)C)n1C1CC2CCC(C1)N2CC[C@H](NC(=O)C1CCC(F)(F)CC1)c1ccccc1` (stereo not given in full), the “activity change, negative = cytotoxicity” value is -4.78%. As for `C[C@]1(O)CC[C@@H]2C(C(=O)O)=CO[C@@H](O[C@@H]3O[C@H](COC(=O)c4ccc(O)cc4)[C@@H](O)[C@H](O)[C@H]3O)[C@@H]21`, the “activity change, negative = cytotoxicity” value was 5.79% [at 25.3 µM]. With `C=CC(C)(CC/C=C(\C)CC/C=C(\C)CC(O)/C=C(\C)C(=O)O)O[C@@H]1O[C@H](CO)[C@@H](O)[C@H](O)[C@H]1O[C@@H]1O[C@H](CO)[C@@H](O)[C@H](O)[C@H]1O` (stereo not given in full), the “activity change, negative = cytotoxicity” value is -14.5% [at 25.3 µM]. In the case of `CCC[C@@H]1C[C@@H](C(=O)N[C@@H]([C@H]2O[C@H](SC)[C@H](O)[C@@H](O)[C@@H]2O)[C@@H](C)O)N(C)C1` it was 9.5%. In the case of `C=C1CCC2[C@@](C)(C=O)CCC[C@]2(C)[C@H]1CC/C(C)=C/CO` (stereo not given in full) it was 3.92%; in that of `C=CCc1ccc(O[C@@H]2O[C@H](CO[C@@H]3O[C@H](CO)[C@@H](O)[C@H](O)[C@H]3O)[C@@H](O)[C@H](O)[C@H]2O)c(O)c1`, -0.81% [at 25.3 µM]; in that of `CC(C)CC(=O)O[C@@H]1OC=C(CO[C@@H]2O[C@H](CO[C@@H]3O[C@H](CO)[C@@H](O)[C@H](O)[C@H]3O)[C@@H](O)[C@H](O)[C@H]2O)[C@H]2C[C@H](O)[C@@H](CO)[C@@H]12`, 6.92% [at 25.3 µM]. On to `COc1ccc([C@H]2Cc3cccc(O)c3C(=O)O2)cc1`, for which the “activity change, negative = cytotoxicity” value was -17.6%. With `CC(=O)O[C@@H]1C[C@]2(C)[C@@]3(CCC4[C@@]5(C)CC[C@H](O[C@@H]6O[C@H](C(=O)O)[C@@H](O)[C@H](O[C@@H]7O[C@H](CO)[C@H](O)[C@H](O)[C@H]7O[C@@H]7O[C@@H](C)[C@H](O)[C@@H](O)[C@H]7O[C@@H]7OC[C@](O)(CO)[C@H]7O)[C@H]6O[C@@H]6O[C@H](CO)[C@H](O)[C@H](O)[C@H]6O)C(C)(C)C5CC[C@]42C)O[C@@H](O)[C@]12C3CC(C)(C)[C@@H](OC(=O)/C=C/c1ccc(O)c(O)c1)[C@@H]2OC(=O)/C=C/c1ccccc1` (stereo not given in full) the figure was 0.993% [at 6.55 µM]; with `O=C(CCCCc1ccc2ccccc2c1)C(F)(F)F`, 2.85% [at 116 µM].

As for `C=C(C(=O)OC)C1CCC2(C)C(O[C@@H]3O[C@H](CO)[C@@H](O)[C@H](O)[C@H]3O)CC(=O)C(C)C2C1O` (stereo not given in full), the “activity change, negative = cytotoxicity” value is 1.78% [at 25.3 µM]. Consider `C/C=C(/C)C(=O)O[C@H]1C=C(C)C[C@H](OC(=O)c2ccc(O)cc2)C2[C@](O)(C(C)C)CC[C@@]21C` (stereo not given in full), for which the “activity change, negative = cytotoxicity” value is 11.8% [at 25.3 µM]. With `C=C1CC[C@H]2[C@@](C)(CCC[C@@]2(C)C(=O)O)[C@@H]1CCC(C)CCO` (stereo not given in full) the figure was 2.66% [at 38.5 µM]. With `C[C@@H]1O[C@@H](O[C@H]2[C@H](OC(=O)C34CCC5(C)C(=CCC6C7(C)CC(O)C(O[C@@H]8O[C@H](C(=O)O)[C@@H](O)[C@H](O)[C@H]8O)C(C)(C(=O)O)C7CCC65C)C3CC(C)(C)CC4O)O[C@H](C)[C@@H](O)[C@@H]2O)[C@H](O)[C@@H](O[C@@H]2OC[C@](O)(CO)[C@H]2O[C@@H]2O[C@H](CO)[C@@H](O)[C@H](O)[C@H]2O)[C@H]1O` (stereo not given in full), the activity change, negative = cytotoxicity was 7.58% [at 6.55 µM]. In the case of `O=S(=O)(Nc1ccc(C(O)(C(F)(F)F)C(F)(F)F)cc1)c1cccs1` it was 18.9%. In the case of `OCc1ccccc1O[C@@H]1O[C@H](CO)[C@@H](O)[C@H](O)[C@H]1O`, the “activity change, negative = cytotoxicity” value is 17.3%. Take `COc1c(C)c(OCC=C(C)C)cc2c1C(=O)NC2=O`: the “activity change, negative = cytotoxicity” value was 0.698%. On to `CC(=O)OC1C(O)CC(O[C@@H]2O[C@H](CO)[C@@H](O)[C@H](O)[C@H]2O)C2CCC3C(=O)OC(c4ccoc4)CC3(C)C21` (stereo not given in full), for which the “activity change, negative = cytotoxicity” value is 0.846% [at 25.3 µM]. Turning to `CC1CCC2(C)C(CC(O)C(O)C23CO3)C1(C)CCC1=CC(O)OC1=O` (stereo not given), the “activity change, negative = cytotoxicity” value was -17.7% [at 38.5 µM].

For the molecule `NC(=O)[C@H]1CCCCc2c1[nH]c1ccc(Cl)cc21`, the “activity change, negative = cytotoxicity” value was -3.65% [at 25.3 µM]. As for `CC(C#N)C(C)O[C@@H]1O[C@H](CO)[C@@H](O)[C@H](O)[C@H]1O` (stereo not given in full), the “activity change, negative = cytotoxicity” value is 5.01%. As to `CCC(=O)O[C@]1(C(=O)CCl)[C@@H](C)C[C@H]2[C@@H]3C[C@H](F)C4=CC(=O)C=C[C@]4(C)[C@@]3(F)[C@@H](O)C[C@@]21C`, the “activity change, negative = cytotoxicity” value is -12.8%.

`CCn1nnnc1NCc1ccc(C(C)C)cc1`: the “activity change, negative = cytotoxicity” value was 4.14%. In the case of `Cc1nnc(C(C)C)n1C1CC2CCC(C1)N2CCC(NC(=O)C1CCC(F)(F)CC1)c1ccccc1` (stereo not given), the “activity change, negative = cytotoxicity” value is -14.9%. In the case of `CC1(C)CCCC2(C)C3=C(C(=O)OC3O)C(O)CC12` (stereo not given), the “activity change, negative = cytotoxicity” value was 0.626%. `CN1C(=O)c2ccccc2-n2c(nc3ccccc3c2=O)[C@@]12O[C@H]2c1ccccc1`: the “activity change, negative = cytotoxicity” value is -5.68% [at 38.5 µM]. With `Nc1ccn([C@@H]2C(F)=C(CO)[C@@H](O)[C@H]2O)c(=O)n1` the figure was -13.8%. In the case of `CCCCCCc1cccc(NC(=O)[C@H](N)CCP(=O)(O)O)c1`, the activity change, negative = cytotoxicity is 5.39% [at 11.6 µM]. Take `COC1CC(OC2CCC3(C)C(=CCC4C3CCC3(C)C(C(C)O)CCC43O)C2)OC(C)C1OC1OC(C)C(OC2OC(COC3OC(COC4OC(CO)C(O)C(O)C4O)C(O)C(O)C3O)C(O)C(O)C2O)C(OC)C1O` (stereo not given): the activity change, negative = cytotoxicity is 2.24% [at 11.6 µM].

Consider `Cc1cc(C)cc(NC(=O)Cc2ccc(OC(C)(C)C(=O)O)cc2)c1`, for which the “activity change, negative = cytotoxicity” value was -5.83%.

Regarding `CC(NC(=O)CC(=O)O)c1nc2ccccc2c(=O)[nH]1` (stereo not given), the “activity change, negative = cytotoxicity” value is 4.37%. For the molecule `COC(=O)C1=CO[C@@H](O[C@@H]2O[C@H](CO[C@@H]3O[C@H](COC(=O)/C=C/c4ccc(O)cc4)[C@@H](O)[C@H](O)[C@H]3O)[C@@H](O)[C@H](O)[C@H]2O)[C@@H]2C(CO)=CC[C@H]12`, the “activity change, negative = cytotoxicity” value was 17.9% [at 25.3 µM].

As for `NC1CCC(N[C@@H]2C[C@H]2c2ccccc2)CC1` (stereo not given in full), the “activity change, negative = cytotoxicity” value was 19.5%. Consider `O=C(/C=C/c1ccc(O)cc1)OC[C@H]1O[C@@H](OC(=O)/C=C/c2ccccc2)[C@H](O)[C@@H](O)[C@@H]1O`, for which the “activity change, negative = cytotoxicity” value is 2.51% [at 25.3 µM]. With `CCC(CC)n1ccc2c(C(=O)NCc3c(C)cc(C)[nH]c3=O)cc(C#N)cc21` the figure was 18.3%; with `O=C(c1ccc(C#Cc2cccc(F)c2)cn1)N1CC2CC2C1` (stereo not given), -5.4%. As to `C=C1[C@H]2[C@H](O[C@@H]3O[C@H](COC(=O)/C=C/c4cc(OC)c(O)c(OC)c4)[C@@H](O)[C@H](O)[C@H]3O)OC=C(C(=O)O)[C@H]2C[C@@H]1O`, the “activity change, negative = cytotoxicity” value is 6.06% [at 25.3 µM].

On to `C=C1CCC2C(C)(C)CC(=O)CC2(C)C1CCC(C)CCOC(C)=O` (stereo not given), for which the “activity change, negative = cytotoxicity” value is 16% [at 38.5 µM]. For the molecule `C=CC(C)(O)CO[C@@H]1O[C@H](CO)[C@@H](O)[C@H](O)[C@H]1O` (stereo not given in full), the “activity change, negative = cytotoxicity” value was -11%.

On to `C/C=C(\C)C(=O)O[C@@H]1CC2[C@@H](CC=C3C[C@@H](O[C@H]4C[C@H](OC)[C@H](O[C@H]5C[C@H](OC)[C@H](O[C@H]6C[C@H](OC)[C@H](O[C@H]7C[C@@H](OC)[C@H](O[C@@H]8O[C@H](CO)[C@@H](O)[C@H](O)[C@H]8O)[C@@H](C)O7)[C@@H](C)O6)[C@@H](C)O5)[C@@H](C)O4)CC[C@@]32C)[C@@]2(O)CC[C@H](C(C)=O)[C@@]12C` (stereo not given in full), for which the activity change, negative = cytotoxicity is -0.474% [at 6.55 µM].
